# The whole screen tested about 330,000 compounds, of which about 4,900 (1.5%) were called active. This is one part of a sample in which actives are shown more often than they occur. Unmarked numbers belong to inactive results.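 How the source made its calls: active means inhibition above the mean inhibition across the screen plus 3 SD (cut at about 25% in these data); inactive means the rest.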
# Molecular target: Platelet-activating factor acetylhydrolase (Homo sapiens) (UniProt Q13093)
# Experiment: pPAFAH enzyme inhibitors, primary screen, biochemical, fluorescence polarization, human (AID 463082);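 further: inhibitors block binding of the rhodamine activity-based probe so polarization drops; 0% = enzyme with DMSO and 100% = wells lacking pPAFAH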
# Conditions: recombinant pPAFAH, FP-rhodamine probe fluorescence polarization; at 3.39 µM; stronger effect = higher value
# Sequence of Platelet-activating factor acetylhydrolase (Homo sapiens) (Q13093 whole entry, looked up): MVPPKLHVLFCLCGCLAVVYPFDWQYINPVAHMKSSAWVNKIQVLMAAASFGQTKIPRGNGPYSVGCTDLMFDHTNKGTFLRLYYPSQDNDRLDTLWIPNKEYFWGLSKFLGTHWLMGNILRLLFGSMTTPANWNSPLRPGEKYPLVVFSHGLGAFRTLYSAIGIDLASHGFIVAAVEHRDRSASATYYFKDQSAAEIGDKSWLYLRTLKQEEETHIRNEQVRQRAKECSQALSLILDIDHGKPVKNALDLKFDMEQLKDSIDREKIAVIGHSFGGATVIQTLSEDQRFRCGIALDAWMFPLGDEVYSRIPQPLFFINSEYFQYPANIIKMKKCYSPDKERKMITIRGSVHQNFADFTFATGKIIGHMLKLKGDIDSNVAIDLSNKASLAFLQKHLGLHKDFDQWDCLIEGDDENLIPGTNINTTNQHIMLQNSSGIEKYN
row,SMILES,inhibition
1,Cc1ccc2cc(/C=N/Nc3ccc(C(=O)O)cc3)c(Cl)nc2c1,34% (active)
2,COc1ccc(OCC(=O)OCCN(C)C)cc1,0.82%
3,CCCCn1c(N)c(N(CC)C(=O)c2ccccc2C(F)(F)F)c(=O)[nH]c1=O,-0.54%
4,C/C=C(/C)C(=O)O[C@@H]1c2cc3c(c4c2[C@@]2(CO4)C(=O)C(OC)=C(OC)C=C2C[C@@H](C)[C@H]1C)OCO3,-0.41%
5,Cc1nnc(SCC(=O)N(C(C)C)C(C)C)nc1C,0.01%
6,O=C(Cc1ccc(Br)cc1)NCCc1ccccc1,-2.54%
7,CCN(c1ccccc1)S(=O)(=O)c1cccc(C(=O)NCc2ccccc2CN2CCOCC2)c1,3.38%
8,Cc1ccc(C)c(NC(=O)CCC(=O)NNC(=O)c2cccs2)c1,4.49%
9,Cc1ccc(Nc2nc(CSc3nnnn3-c3ccccc3)cc(=O)[nH]2)cc1,27.2% (active)
10,Cc1cccc(C)c1NC(=O)CNC(=O)Cc1ccc(Br)cc1,1.92%
11,NS(=O)(=O)c1cccc(NC(=O)CSc2nc3ccccc3n2-c2ccccc2)c1,33.2% (active)
12,COC(=O)c1ccc(C(NC(=O)OCc2ccccc2)/C(F)=C/[C@@H](C)C(=O)O)cc1 (some centres not stated),6.41%
13,COC/C=C/C1=CC2=CC(=O)C(C)(OC(=O)CCC(=O)OC)C(=O)C2=CO1 (configuration not stated),32.3% (active)
14,Cc1cc(NC(=O)CSc2nnc(-c3ccco3)n2N)no1,1.38%
15,Cc1nnc(SCC(=O)Nc2cccc(N)c2)n1-c1ccccc1,6.08%
16,O=C(C1CC(=O)N(c2ccc(Br)cc2)C1)N1CCCC1 (configuration not stated),2.26%
17,CCN1C(=O)[C@@H]2[C@@H](c3ccc(-c4ccc(OC)cc4)c(OC)c3)N3CCC[C@@]3(C(=O)OC)[C@@H]2C1=O,2.25%
18,O=C(NCCc1ccccn1)c1cc(C(=O)C2CCCCC2)c[nH]1,4.41%
19,CN(C(=O)COC(=O)Cc1ccccc1[N+](=O)[O-])C1CCS(=O)(=O)C1 (configuration not stated),-1.36%
20,C=C(C)COc1ccc(-c2n[nH]c(C)c2-c2ccccc2OC)c(O)c1,26.2% (active)
21,NS(=O)(=O)c1ccccc1NC(=O)c1c(O)c2ccccc2[nH]c1=O,-4.47%

row,SMILES,inhibition
1,O=c1cc(CN2CCN(S(=O)(=O)/C=C/c3ccccc3)CC2)c2ccc(O)cc2o1,2.78%
2,Cc1cc(/C=N/Nc2ccc([N+](=O)[O-])cn2)c(C)n1-c1cccc(C(=O)O)c1,66.3% (active)
3,Cc1ccc(NC(=O)c2csc3c2CCCC3)cc1,1.78%
4,Cn1nc([N+](=O)[O-])nc1Sc1ccc(C(C)(C)C)cc1,8.17%
5,COc1cccc(-c2coc3cc4oc(=O)c(CC(=O)O)c(C)c4cc23)c1,2.78%
6,Cc1cc(=O)[nH]c(SCc2cccc(F)c2)n1,-3.14%
7,O=C(NCc1ccccn1)c1ccc2nc(-c3ccco3)c(-c3ccco3)nc2c1,65.8% (active)
8,CC(Nc1nc(C(F)(F)F)nc2ccccc12)c1cccs1 (configuration not stated),28.4% (active)
9,CCOC(=O)C1C(=O)OC2(CCCC2)C1C(=O)OCC (configuration not stated),-0.69%
10,COC(=O)[C@]1(C)CCC[C@@]2(C)C3CC[C@]4(OC(C)=O)C[C@@]3(CCC21)CC4=NO (some centres not stated),-4.31%
11,CC(NC(=S)NC1CCCCC1)C(c1ccccc1)N1CCOCC1 (configuration not stated),2.17%
12,Cc1ccc(S(=O)(=O)NC2CCCCCC2)cc1,9.54%
13,CC(=O)N(C)c1ccc(NC(=O)C(F)(F)F)cc1,-4.77%
14,COc1ccc(/C=C2/S/C(=N/N=C3\CC4CCC3(C)C4(C)C)NC2=O)cc1 (configuration not stated),5.69%
15,CCN(CC)S(=O)(=O)c1ccc2[nH]cc(C(=O)NCCc3ccccc3)c(=O)c2c1,-0.23%
16,COc1ccc(-c2csc3ncnc(N4CCN(S(=O)(=O)c5cccc(F)c5)CC4)c23)cc1,3.15%
17,CSc1ccc(S(=O)(=O)Nc2cccc(F)c2)cc1,32.8% (active)
18,O=[N+]([O-])c1ccccc1SNc1ccccn1,3.58%
19,CC(Oc1ccccc1)C(=O)Nc1oc(-c2ccco2)c(-c2ccco2)c1C#N (configuration not stated),28.7% (active)
20,COc1cc(/C=N/NC(=O)c2cc(C)n(-c3ccc(F)cc3)c2C)cc(OC)c1O,9.67%
21,CCC(=O)Nc1ccccc1N1CCN(S(C)(=O)=O)CC1,1.48%

row,SMILES,inhibition
1,O=C(CC1C(=O)NCCN1CC(c1ccccc1)c1ccccc1)NCCc1cn[nH]c1 (configuration not stated),7.44%
2,COc1cc(CCC(=O)Nc2ccncc2Cl)cc(OC)c1OC,3.7%
3,O=C(NC(=S)Nc1ccc(Cl)c(C(=O)O)c1)c1cncc(Br)c1,0.25%
4,COCCN1C(=O)C(=O)/C(=C(/O)c2ccc(S(=O)(=O)N3CCOCC3)cc2)C1c1ccc(OC)c(OC)c1 (configuration not stated),0.25%
5,CCCCOc1ccc(C(=O)NCC(=O)OCC(=O)N2CCN(S(=O)(=O)c3ccc(C)cc3C)CC2)cc1,28% (active)
6,C=C(C)CNC(=S)N/N=C/c1ccccc1OCC(=O)O,0.9%
7,CCc1nnc(NC(=O)C2CC(=O)N(c3ccc4c(c3)OCCO4)C2)s1 (configuration not stated),2.68%
8,O=C(N=C1SC2CS(=O)(=O)CC2N1c1ccccc1)c1ccccc1 (configuration not stated),-2.21%
9,CN(C)C(=O)c1nc2ccc(Cl)cn2c1CN1CCN(c2ncccn2)CC1,-1.11%
10,CC[C@]12c3[nH]c4cc(CCC(=O)N(C)C)ccc4c3CCN1C(=O)[C@@H](CC(=O)NCCCn1ccnc1)C[C@@H]2C(=O)N1CCN(C(=O)C2CC2)CC1,-6.7%
11,COc1cc(NS(=O)(=O)c2ccc(NC(C)=O)cc2)cc(OC)c1,2.89%
12,COc1ccc(CCOC(=O)CNC(=O)c2ccc(Cl)cc2Cl)cc1,-0.13%
13,Cc1cc(C)cc(NC(=O)NCc2ccccn2)c1,1.23%
14,Cc1ccccc1Cn1nc(C)c(NC(=O)C(F)(F)F)c1C,-5.3%
15,Cc1ccc(NC(=O)C2CC(=O)N(c3ccc4c(c3)OCCO4)C2)cc1S(=O)(=O)N1CCCCCC1 (configuration not stated),0.97%
16,Cc1ccc(C2(C(F)(F)F)N=C3Sc4cc(C)cc(C)c4N3C(=O)N2)cc1 (configuration not stated),2.43%
17,O=C(CCCN1C(=O)/C(=C\c2ccco2)SC1=S)Nc1cccc2ccccc12,27.9% (active)
18,Cc1ccccc1CS(=O)(=O)CC1(O)CCN(C(=O)c2cccc(C(F)(F)F)c2)CC1,-7.07%
19,O=C(NCc1ccc(F)cc1)C(c1ccccc1)N(C(=O)c1csnn1)C1CC1 (configuration not stated),-2.59%
20,COc1cc(C(=O)NCC(=O)NCCSc2ccc(Br)cc2)cc(OC)c1OC,2.53%

# — PubChem BioAssay AID463082 (The Scripps Research Institute Molecular Screening Center, 2010)
